According to PubChem BioAssay:
Activity calls are given as the source filed them.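 The calls were made as follows, unless noted: active = NADPH fluorescence slope more negative than the mean of all samples by about 3 SD, 99.7% confidence; inactive = the rest.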

Assays:
[1] = inhibitors of TNFa-induced NFkB p65 translocation, primary screen, imaging, HUVEC, MLSMR starter and 10KST1 sets (AID 438;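 active = inhibition above 20% together with a positive visual image hit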;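 also: compound added about 3h40 before a 20 min TNFalpha stimulation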;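 as to inhibition: signal is the nuclear over cytoplasmic p65 intensity ratio per well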); details: HUVEC TNFa-induced p65 nuclear translocation; cell count: measured here: nuclei count (cytotoxicity indicator), at 2.08 µM; inhibition: at 2 µM, stronger effect = higher value, 0% TNFa-plus-vehicle, 100% no-TNFa wells
[2] = reduction of polyQ htt aggregates in cells – imaging, exon1htt(103Q)mCFP cells, high-content imaging, primary screen (AID 483;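 active = visual image review flags a hit and inhibition of aggregation exceeds 20%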;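 also: compound exposure lasted 3 days before fixation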;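 as to nuclei count: percent of the per-plate median nuclei count of sample wells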); details: exon1htt(103Q)mCFP cell line, aggregate imaging, at 2 µM; inhibition of aggregation: stronger effect = higher value; nuclei count: measured here: cell count, toxicity
[3] = endothelial E-selectin expression blockers – imaging, HUVEC, immunofluorescence, MLSMR starter and 10KST1 sets, primary screen (AID 487;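 active = visually confirmed hit in the image check and inhibition above 20%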;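 as to inhibition: signal is fraction of cell area covered by stained E-selectin grains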;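 as to nuclei count: 100% = median nuclei count of all wells on the same plate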); details: HUVEC TNFalpha-induced E-selectin immunofluorescence imaging, at 2 µM; inhibition: stronger effect = higher value; nuclei count: measured here: cell number, toxicity
[4] = biological target: Voltage-gated potassium channel subunit beta-2 (Rattus norvegicus) (UniProt P62483); test: inhibitors of rat Kvbeta2 reductase activity – biochemical, NADPH fluorescence, primary screen (AID 622;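 active = fluorescence slope higher than the sample average by over 3 SD, cut at about -0.22 in these data, passing the limit was not always enough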;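 also: slope of raw intensity against log time taken from 70 to 1610 s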); details: recombinant KvBeta, 4-cyanobenzaldehyde reduction, at 10 µM, stronger effect = higher value
[5] = biological target: Voltage-gated potassium channel subunit beta-2 (Rattus norvegicus) (UniProt P62483); test: enhancers of rat Kvbeta2 NADPH turnover – biochemical, NADPH fluorescence, primary screen (AID 623); details: Recombinant KvBeta, NADPH fluorescence decrease slope, 10 min; at 10 µM; stronger effect = lower value;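 also: fluorescence intensity change per second fitted from 20 to 320 s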
[6] = biological target: Alpha-2C adrenergic receptor (Homo sapiens) (UniProt P18825); test: compounds altering alpha2C-coupled GIRK flux – cell-based, HEK293 alpha2C/GIRK1/2, thallium flux, primary screen (AID 624;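 active = fluorescence slope after compound addition differing from the mean of all screened samples at 99.7% confidence, in either direction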;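 also: slope of fluorescence ratio to pre-addition baseline per second over 15 to 24 s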); details: thallium flux BTC fluorescence, at 10 µM, actives lie on both sides
[7] = blockers of RIG-like receptor reporter activation – cell-based, Sendai virus stimulus, luciferase, 10K MLSCN set, TLR/RLR signaling modifier project, primary screen (AID 602276;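 active = inhibition at or above 50% at 10 µM; inactive = inhibition below 50%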;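 also: firefly luciferase from ISG56 promoter only with Renilla not read in this screen; 0% = Sendai virus plus DMSO and 100% = medium plus DMSO without virus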); details: HEK293 RL24 IRF3 luciferase reporter, at 10 µM, stronger effect = higher value
[8] = TLR3 IRF3 reporter activation blockers – cell-based, poly I:C stimulus, luciferase, 10K MLSCN set, primary screen (AID 602277;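 active = inhibition of the reporter signal at or above 50%; inactive = inhibition below 50%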); details: HEK293-TLR3 RL24 IRF3 luciferase reporter, at 10 µM, stronger effect = higher value

Alpha-2C adrenergic receptor (Homo sapiens), sequence (P18825 whole entry, looked up): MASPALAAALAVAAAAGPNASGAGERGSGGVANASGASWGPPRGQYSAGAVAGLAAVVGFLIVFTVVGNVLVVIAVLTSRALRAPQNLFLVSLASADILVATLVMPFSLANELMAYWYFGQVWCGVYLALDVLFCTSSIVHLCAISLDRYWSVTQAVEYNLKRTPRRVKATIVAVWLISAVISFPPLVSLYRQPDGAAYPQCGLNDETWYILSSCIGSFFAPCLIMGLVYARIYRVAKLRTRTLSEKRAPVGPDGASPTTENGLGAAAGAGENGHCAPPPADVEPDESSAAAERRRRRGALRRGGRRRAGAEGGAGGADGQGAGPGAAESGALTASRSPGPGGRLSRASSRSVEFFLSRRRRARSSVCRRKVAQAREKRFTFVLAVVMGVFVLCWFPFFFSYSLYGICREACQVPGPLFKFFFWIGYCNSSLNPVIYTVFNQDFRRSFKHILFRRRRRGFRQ
Voltage-gated potassium channel subunit beta-2 (Rattus norvegicus), sequence (P62483 whole entry, looked up): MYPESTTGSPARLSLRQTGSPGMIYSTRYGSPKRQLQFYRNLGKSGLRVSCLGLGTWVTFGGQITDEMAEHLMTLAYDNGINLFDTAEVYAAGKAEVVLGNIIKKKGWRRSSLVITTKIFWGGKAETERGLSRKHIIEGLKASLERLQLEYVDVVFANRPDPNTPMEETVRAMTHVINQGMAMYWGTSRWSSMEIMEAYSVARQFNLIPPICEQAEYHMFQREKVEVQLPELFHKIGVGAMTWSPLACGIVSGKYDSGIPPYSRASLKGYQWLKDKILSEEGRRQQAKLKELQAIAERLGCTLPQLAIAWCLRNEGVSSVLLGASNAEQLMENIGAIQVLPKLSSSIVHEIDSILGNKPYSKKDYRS

Row | SMILES | cell count [1] | inhibition [1] | inhibition of aggregation [2] | nuclei count [2] | inhibition [3] | nuclei count [3] | fluorescence slope [4] | NADPH fluorescence slope [5] | slope [6] | inhibition [7] | inhibition [8]
1 | CCN(C(=O)c1c(OC)cccc1OC)c1nnc(-c2cccnc2)s1 | 892 | 3.3% (inactive) | -35.8% (inactive) | 105% | -49.6% (inactive) | 137% | -0.336 (inactive) | -3.4e-05 (inactive) | 0.00467 (inactive) | 8.32% (inactive) | 18.6% (inactive)
2 | Cc1nc(NC(=O)c2ccccc2)sc1-c1csc(NCc2ccco2)n1 | 301 | -2.4% (inactive) | 0% (inactive) | 121% | -13% (inactive) | 113% | -0.185 (inactive) | -1.9e-05 (inactive) | 0.0038 (inactive) | 5.26% (inactive) | -13.8% (inactive)
3 | COc1ccc(C(=O)NCc2nnc(SCC(=O)Nc3cc(C)cc(C)c3)o2)cc1OC | 611 | -14.4% (inactive) | 14% (inactive) | 76.5% | -100% (inactive) | 115% | -0.272 (inactive) | -1e-05 (inactive) | 0.00582 (inactive) | 9% (inactive) | 9.85% (inactive)
4 | CCOC(=O)c1cccnc1SCC(=O)NC(C)CC (centres undefined) | 689 | -22.4% (inactive) | 23.4% (inactive) | 99.8% | -54.6% (inactive) | 119% | -0.469 (inactive) | -0.0001 (inactive) | 0.006 (inactive) | 7.9% (inactive) | 17.7% (inactive)
5 | Cc1ccccc1OCC(O)CN (centres undefined) | 298 | 15.6% (inactive) | 32.2% (active) | 104% | 14.2% (inactive) | 95.6% | -0.542 (inactive) | 1.7e-05 (inactive) | 0.00273 (inactive) | -20.3% (inactive) | -17.4% (inactive)
6 | O=C(OCC(=O)N1CCCC1)c1ccccc1OCc1ccccc1 | 576 | -10.8% (inactive) | -9.8% (inactive) | 95.3% | -42.5% (inactive) | 123% | -0.505 (inactive) | -3.9e-05 (inactive) | 0.00498 (inactive) | -11.3% (inactive) | 6.16% (inactive)
7 | Nc1nnc(C(=O)c2ccccc2N)s1 | 384 | -5.3% (inactive) | -21% (inactive) | 99.9% | -41.8% (inactive) | 106% | -0.438 (inactive) | -0.000136 (inactive) | 0.00502 (inactive) | -1.19% (inactive) | -4.86% (inactive)
8 | COc1nc(OC)nc(N2CCC(C(=O)NCc3cccs3)CC2)n1 | 559 | -15% (inactive) | -22.8% (inactive) | 112% | -1.7% (inactive) | 107% | -0.528 (inactive) | -4.4e-05 (inactive) | 0.00626 (inactive) | -3.8% (inactive) | -2.92% (inactive)
9 | CCC(C)(C)n1nnnc1C(c1cc2cc(OC)ccc2[nH]c1=O)N1CCc2ccccc21 (centres undefined) | 411 | -18.4% (inactive) | 9.8% (inactive) | 100% | -14.8% (inactive) | 116% | -0.592 (inactive) | -4.5e-05 (inactive) | 0.0033 (inactive) | 14.9% (inactive) | 29.5% (inactive)
10 | COCCCNC(=O)c1ccccc1NS(=O)(=O)c1ccc(C)cc1 | 369 | -0.9% (inactive) | -9% (inactive) | 122% | -66.6% (inactive) | 72.3% | -0.423 (inactive) | -1.5e-05 (inactive) | 0.00558 (inactive) | 11.8% (inactive) | 16.1% (inactive)
11 | CCCN(CC1CC1)C(=O)Nc1ccccc1C | 693 | -11.6% (inactive) | 9.8% (inactive) | 101% | -32.9% (inactive) | 103% | -0.529 (inactive) | 3.7e-05 (inactive) | 0.00657 (inactive) | -4.1% (inactive) | -19% (inactive)
12 | COc1cccc(NC(=O)C2C3C=CC4(O3)C2C(=O)N(C(C)C)C4C(=O)NC2CCCCC2C)c1 (centres undefined) | 424 | 2.6% (inactive) | -8.5% (inactive) | 110% | -98.5% (inactive) | 114% | -0.525 (inactive) | 3.5e-06 (inactive) | 0.00614 (inactive) | 2.64% (inactive) | 7.71% (inactive)
13 | CN(CCc1ccccn1)C(=O)CCNC(=O)Cn1cnc2ccccc2c1=O | 202 | -7.4% (inactive) | -4.7% (inactive) | 99.5% | -6.6% (inactive) | 110% | -0.611 (inactive) | 1.1e-05 (inactive) | 0.00589 (inactive) | 13.8% (inactive) | 14.4% (inactive)
14 | CCOCCCNC(=O)CC1Oc2ccc(C)cc2NC1=O (centres undefined) | 595 | -6.2% (inactive) | 8.5% (inactive) | 107% | -6.5% (inactive) | 121% | -0.525 (inactive) | -3.6e-05 (inactive) | 0.00596 (inactive) | 5.01% (inactive) | 19.8% (inactive)
